Test results as given in PubChem BioAssay AID1159580 (chemical genetic matrix, 2015).
Where “and” joins values, the source holds several entries; their conditions need not be identical. Identical values can stand only once. Hit rate of the full screen: of about 5,500 compounds, about 2,000 (36%) were called active. Another 18% or so got no clear call; they are omitted. Cut-off read from the data, not from the text of the source: active = normalized growth mostly below about 0.91 (no sharp cut-off); inconclusive = no clear call, values can overlap the other calls; inactive = mostly above about 0.92. The list shows a part of the results.

Assay: chemical genetic growth profiling, strain panel (AID 1159580);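 note: tested at 20 µM; growth read once vehicle control cultures reached saturation at 30 °C; 1 = growth at the plate median or of vehicle wells; lower values mean less growth of the strain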
Settings: S. cerevisiae deletion strains, growth OD

Measured: normalized growth

CCCSc1ccc2nc(NC(=O)OC)[nH]c2c1
active: locus YBR021W, strain FUR4, active compounds read low 1.2 [resistant] | locus YCL029C, strain bik1, active compounds read low 0.82 | locus YDR195W, strain ref2 1.15 [resistant] | locus YEL003W, strain gim4, active compounds read low 0.446 | locus YGR078C, strain PAC10, active compounds read low 0.11
inactive: locus YAL013W, strain DEP1, active compounds read low 0.995 | locus YAL021C, strain ccr4, active compounds read low 1.01 | locus YAL026C, strain drs2, active compounds read low 1.01 | locus YAL030W, strain snc1, active compounds read low 1 | locus YBL061C, strain skt5, active compounds read low 1.01 | locus YBR009C, strain hhf1, active compounds read low 1.01 | locus YBR023C, strain chs3, active compounds read low 1.01 | locus YBR171W, strain sec66, active compounds read low 1.02 | locus YBR229C, strain ROT2, active compounds read low 0.992 | locus YBR231C, strain swc5, active compounds read low 0.922 | locus YBR279W, strain paf1, active compounds read low 1.01 | locus YCL011C, strain gbp2, active compounds read low 1.01 | locus YCL016C, strain dcc1, active compounds read low 1.01 | locus YCL061C, strain MRC1, active compounds read low 1.01 | locus YCL069W, strain vba3, active compounds read low 1.01 | locus YCR088W, strain abp1, active compounds read low 1.01 | locus YDL005C, strain med2, active compounds read low 1.03 | locus YDL035C, strain GPR1, active compounds read low 0.99 | locus YDL040C, strain nat1, active compounds read low 1.01 | locus YDL074C, strain BRE1, active compounds read low 0.866 | locus YDL101C, strain DUN1, active compounds read low 0.993 | locus YDL134C, strain PPH21, active compounds read low 1.01 | locus YDL185W, strain tfp1, active compounds read low 0.93 | locus YDL192W, strain arf1, active compounds read low 0.971 | locus YDR001C, strain nth1, active compounds read low 1.01 | locus YDR069C, strain doa4, active compounds read low 0.998 | locus YDR101C, strain arx1, active compounds read low 0.961 | locus YDR137W, strain rgp1, active compounds read low 0.862 | locus YDR150W, strain NUM1, active compounds read low 0.977 | locus YDR159W, strain sac3, active compounds read low 1.04 | locus YDR162C, strain NBP2, active compounds read low 0.993 | locus YDR297W, strain sur2, active compounds read low 1.01 | locus YDR318W, strain mcm21, active compounds read low 0.956 | locus YDR334W, strain swr1, active compounds read low 0.962 | locus YDR335W, strain msn5, active compounds read low 1.02 | locus YDR388W, active compounds read low 0.969 | locus YDR392W, strain spt3, active compounds read low 0.967 | locus YDR502C, strain sam2, active compounds read low 0.966 | locus YEL037C, strain rad23, active compounds read low 1 | locus YEL061C, strain CIN8 (second series), active compounds read low 1.01 | locus YEL061C, strain CIN8, active compounds read low 0.997 | locus YER015W, strain faa2, active compounds read low 1 | locus YER016W, strain bim1, active compounds read low 1.01 | locus YER110C, active compounds read low 0.976 | locus YER111C, strain swi4, active compounds read low 1.02 | locus YER155C, strain BEM2 (second series), active compounds read low 0.999 | locus YER155C, strain BEM2, active compounds read low 0.991 | locus YER167W, strain BCK2, active compounds read low 0.988 | locus YFR010W, strain ubp6, active compounds read low 1.02 | locus YGL078C, strain dbp3, active compounds read low 0.955 | locus YGL086W, strain mad1, active compounds read low 0.974 | locus YGL167C, strain pmr1, active compounds read low 1.02 | locus YGL173C, strain kem1, active compounds read low 1.02 | locus YGL227W, strain vid30, active compounds read low 1 | locus YGL240W, strain doc1, active compounds read low 1.01 | locus YGL248W, strain PDE1, active compounds read low 0.996 | locus YGL253W, strain hxk2, active compounds read low 1.01 | locus YGR135W, strain pre9, active compounds read low 0.944 | locus YGR229C, strain SMI1, active compounds read low 0.968 | locus YGR252W, strain gcn5, active compounds read low 1.16 | locus YHR013C, strain ard1, active compounds read low 1.01 | locus YHR027C, strain rpn1, active compounds read low 1.01 | locus YHR030C, strain SLT2, active compounds read low 0.99 and 0.897 | locus YHR079C, strain IRE1 (second series), active compounds read low 0.942 | locus YHR079C, strain IRE1, active compounds read low 0.933 | locus YHR094C, strain hxt1, active compounds read low 0.965 | locus YHR129C, strain ARP1, active compounds read low 0.983 | locus YHR142W, strain chs7, active compounds read low 1.01 | locus YHR200W, strain rpn10, active compounds read low 0.951 | locus YIL066C, strain RNR3, active compounds read low 0.98 | locus YIL073C, strain SPO22, active compounds read low 0.894 | locus YIL125W, strain kgd1, active compounds read low 0.98 | locus YIR030C, strain dcg1, active compounds read low 0.983 | locus YJL092W, strain hpr5, active compounds read low 1 | locus YJL095W, strain BCK1 (second series), active compounds read low 1.01 | locus YJL095W, strain BCK1, active compounds read low 0.95 and 0.922 | locus YJL115W, strain asf1, active compounds read low 1.02 | locus YJL129C, strain trk1, active compounds read low 1.01 | locus YJL134W, strain LCB3, active compounds read low 0.992 | locus YJL154C, strain vps35, active compounds read low 1 | locus YJL164C, strain tpk1, active compounds read low 1.01 | locus YJL166W, strain qcr8, active compounds read low 1 | locus YJL168C, strain set2, active compounds read low 0.969 | locus YJL187C, strain SWE1 (second series), active compounds read low 0.963 | locus YJL187C, strain SWE1, active compounds read low 1 | locus YJR043C, strain POL32, active compounds read low 0.967 | locus YJR066W, strain TOR1, active compounds read low 0.909
